# Data: PubChem BioAssay (NCATS)
# Values joined by “and” are separate entries in the source; they are usually repeats but may differ in a detail not shown here. Equal values may be shown once. Inconclusive results are not listed. A number with no mark means an inactive call. Active and inactive are the calls of the source.
# What was measured:
# [1] = qHTS assay for small molecule activators of the p53 signaling pathway (AID 651743; active = well fitted activation curve with a large enough effect in the signal ratio, not every such curve was filed as active; the % refers to the signal ratio; note: % of control where 0% means no effect); settings: HCT-116 p53RE-bla, beta-lactamase FRET ratio, 16 h; activation: hits give high values
# In short: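 Following 16 hours of compound exposure at 37 C, HCT-116 cells bearing the p53RE-bla reporter were loaded with LiveBLAzer B/G FRET substrate for 2 hours at room temperature and fluorescence intensity was recorded.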
# [2] = qHTS assay for small molecule agonists of the antioxidant response element (ARE) signaling pathway (AID 651741; active = well fitted activation curve with a large enough effect in the signal ratio; the % refers to the signal ratio; note: potency is the fitted concentration of half-maximal effect; for activation: % of control where 0% means no effect); settings: HepG2 ARE-bla reporter, beta-lactamase FRET ratio, 16 h; series mostly up to 96 µM
# In short: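 Stably integrated ARE-beta-lactamase reporter HepG2 cells; 16 h compound incubation, 37 C; LiveBLAzer FRET substrate 2 h at room temperature; fluorescence intensity.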
SMILES,activation [1],Potency [2]
O=C(c1ccccc1)c1ccccc1,-6.89% and 0.517%,–
CN1C(=O)c2ccccc2C1=O,8.47%,inactive
O=C(NO)c1ccccc1,3.57%,–
CC(C)(C)c1ccc(O)c(O)c1,2.58% and -2.7%,37.6 µM (active) and 48.6 µM (active)
CCCCCCCCCCCCCCCC[n+]1ccccc1,2.82%,–
